FLuc counter: qHTS profiling assay for firefly luciferase inhibitor/activator using purifed enzyme and Km concentrations of substrates (counterscreen for miR-21 project); Luciferin 4-monooxygenase (Photinus pyralis), P08659; purified FLuc, Km substrates, luminescence inhibition; Potency, µM (doses to about 57.5 µM), for the others: top-dose activity change, negative = inhibition, hits mostly inhibitors; actives 6.9% (n = 360,000);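 note: plate controls were vehicle for no effect and reference inhibitor for full effect; nearly all actives have a fitted effect of over 55% in size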
Target sequence (P08659 whole entry, looked up): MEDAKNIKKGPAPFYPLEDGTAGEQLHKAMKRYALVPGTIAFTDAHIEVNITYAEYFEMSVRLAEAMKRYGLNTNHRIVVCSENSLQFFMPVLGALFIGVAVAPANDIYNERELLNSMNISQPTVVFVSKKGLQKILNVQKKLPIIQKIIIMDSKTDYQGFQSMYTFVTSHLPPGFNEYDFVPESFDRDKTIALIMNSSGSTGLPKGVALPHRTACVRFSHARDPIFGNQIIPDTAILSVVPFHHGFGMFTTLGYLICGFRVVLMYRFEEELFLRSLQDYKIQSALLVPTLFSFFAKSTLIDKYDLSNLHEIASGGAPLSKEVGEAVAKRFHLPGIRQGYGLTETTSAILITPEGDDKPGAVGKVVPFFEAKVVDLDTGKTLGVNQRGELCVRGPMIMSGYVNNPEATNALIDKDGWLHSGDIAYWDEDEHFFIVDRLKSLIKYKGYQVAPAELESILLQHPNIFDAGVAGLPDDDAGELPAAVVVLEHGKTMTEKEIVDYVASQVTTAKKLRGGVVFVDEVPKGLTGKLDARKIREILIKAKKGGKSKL
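Biochemical qHTS of compounds, final roughly 60 µM downward over six points, against 10 nM purified firefly luciferase using Km concentrations of substrates (10 uM D-luciferin, 10 uM ATP) in Tris acetate pH 7.5 buffer; luminescence output.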
KinaseGlo FLuc: Counterscreen for Luciferase (Kinase-Glo TM) Inhibition; AID 1379, 2008; actives 0.28% (n = 200,000); Potency, µM (top dose mostly 38.3 µM), for inactives: top-dose activity change, negative = inhibition, actives largely listed as inhibitors; Kinase-Glo luciferase, ATP luminescence, 8 min; note: % is set by controls: 0 for no effect and ±100 for the full control effect; nearly all actives have a fitted effect of over 60% in size
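Light output from Kinase-Glo luciferase with luciferin and 10 uM ATP in 50 mM imidazole pH 7.2, KCl, MgCl2, Tween 20, BSA; compound pin-delivered, 8-min ambient incubation, then luminescence read.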
ELG1 genotoxic: qHTS screen for small molecules that induce genotoxicity in human embryonic kidney (HEK293T) cells expressing luciferase-tagged ELG1; HEK293T ELG1-luciferase reporter, luminescence, 16 h; Potency, µM (doses to about 46 µM), inactives show at the top dose activity change, positive = activation, hits mostly activators; actives 1.3% (n = 330,000); note: % of control where 0% means no effect; nearly all actives have a fitted effect of over 60% in size
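After overnight (16 hr) compound treatment at 37 °C, ELG1-luciferase HEK293T cells were lysed with ONE-Glo; luminescence quantified 30 min later at room temperature.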
Rab9 promoter act: qHTS Assay for Rab9 Promoter Activators; Huh7 Rab9 promoter-luciferase reporter, luminescence, 24 h; Potency, µM (series often up to 9.22 µM), for inactives: top-dose activation, negative = inhibition, actives largely listed as activators; actives 2.8% (n = 320,000); note: % of control where 0% means no effect; nearly all actives have a fitted effect of over 60% in size
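Stable Rab9-luc Huh7, 1500 cells/well, 2 h settle; cmpd in DMSO, 24 h, 37 °C/5% CO2; luciferase reagent 10 min RT; luminescence.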
NPC1 promoter act: qHTS Assay for NPC1 Promoter Activators; actives 2.4% (n = 320,000); AID 485313, 2010; Potency, µM (titrated, usually from 9.22 µM), without a hit: top-dose activation, hits mostly activators; Huh7 NPC1 promoter luciferase reporter, 24 h; note: % of control where 0% means no effect; nearly all actives have a fitted effect of over 60% in size
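Luciferase expression driven by the NPC1 promoter was measured in stably transfected Huh7 cells after a 24 h compound incubation, using a luciferase reagent and a luminescence read.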
SMN2 splice up: qHTS Assay for Enhancers of SMN2 Splice Variant Expression | HEK293 SMN2-luciferase splicing reporter, luminescence, 30-36 h | Potency, µM (highest dose often 46.1 µM), inactives show at the highest dose activity change, positive = activation, hits mostly activators | actives 2.8% (n = 210,000); note: % of control where 0% means no effect; nearly all actives have a fitted effect of over 55% in size
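HEK293 cells carry an SMN2 […]–luciferase reporter in which exon 7 inclusion puts luciferase in frame. Cells were plated 10-12 h before compound addition, then incubated 30-36 h at 37C. ONE-Glo luminescence was read; sodium butyrate at 4.5 mM final served as control.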
* marks the source's active call; other numbers are inactive results; ? = inconclusive; . = no result shown; ! = not active in a repeat; [ ] = another dose, or the depositor's remark. Rows were chosen to be rich in hits. Some 7.5% of all compounds tested hit in one or more screens of this group. Calls come from the whole dose curve; as a rule, active = well fitted curve in the direction sought with a large enough effect; inconclusive = small, poorly fitted or top-dose-only effect, or another doubt; inactive = no such curve, though single readings can be large; an effect the other way counts as inactive or inconclusive. Potency is the fitted concentration of half-maximal effect.

SMILES	FLuc counter	KinaseGlo FLuc	ELG1 genotoxic	Rab9 promoter act	NPC1 promoter act	SMN2 splice up
O=C(c1ccco1)N1C(=O)c2cccc3cccc1c23	-1.1%	1.1%	-0.1%	-1.2%	-3.5%	10µM*
Cc1c(NC(=O)c2cc(-c3ccc(Cl)cc3)on2)c(=O)n(-c2ccccc2)n1C	-5.2%	.	-9.8%	-3.5%	0.0%	1.0%
CC(C)c1c(C(=O)N/N=C/c2ccoc2)nnn1-c1nonc1N	?	.	3.2%	0.3%	-0.4%	.
CN(C)c1ccc(-c2c(-c3ccc4c(c3)OCO4)noc2-c2ccsc2)cn1	?	.	-1.0%	9.4%	9.8%	.
CN1CCN(C(=O)/C=C\c2ccc(Cl)cc2)CC1	-12.3%	-1.5%	4.6%	-1.8%	1.4%	8.5%
N#Cc1ccc(-c2csc(NC3=NCCCCC3)n2)cc1	?	-0.4%	14.3%	23.5%	12.6%	?
COc1ccsc1C(=O)NCCN1CCOCC1	5.6%	.	-4.0%	2.2%	0.5%	.
CC(C)(C)c1csc(NC(=O)c2ccccc2O)n1	0.536µM*	.	-3.4%	?	?	.
COc1cccc2cc(C(=O)Oc3ccccc3)c(=O)oc12	12µM*	.	2.2%	-2.3%	-3.2%	.
Cc1ccc(NC(=O)C(C)N2CCN(C)CC2)cc1S(=O)(=O)N1CCOCC1 (stereo not given)	-1.2%	.	-4.0%	8.8%	4.7%	.
COC(=O)c1cccc(NC(=O)/C=C/c2ccc([N+](=O)[O-])cc2)c1	2.39µM*	-2.1%	-3.8%	1.7%	8.0%	-10.1%
Cc1ccsc1/C=N/Nc1ncnc2nc[nH]c12	19µM*	?	14.6µM*	3.55µM*	2.51µM*	11.2µM*
Nc1sc(-c2ccccc2)c(Cc2ccccc2)c1C(=O)O	16.9µM*	-0.2%	1.3%	-1.0%	-4.9%	-52.8%
CCNC(=S)NNC(=O)c1cc(-c2ccc(OCC)cc2)nc2ccccc12	0.0239µM*	1µM*	-7.4%	?	?	-14.5%
CC(C)COn1c(=S)[nH]c2ccccc2c1=O	21.3µM*	-4.4%	?	11.4%	9.3%	-5.0%
CCCCC(=O)N1CCc2cc(OC)c(OC)cc2C1COc1ccc(C(=O)OCC)cc1 (stereo not given)	2.1%	.	.	.	.	.
CCOc1ccc(N(CC(=O)NC2CCCCC2)C(=O)CCC(=O)Nc2nccs2)cc1	2.1%	.	0.2%	0.5%	-2.4%	.
O=C(c1ccccc1)N1CCN(c2ncnc3c2cnn3-c2ccccc2)CC1	-20.6%	-6.7%	-2.1%	?	22.7%	-19.3%
CCN(c1ccc(C)cc1)S(=O)(=O)c1nnc(NC(=O)c2ccco2)s1	0.2%	.	-0.3%	-14.7%	1.8%	.
N=C1C(c2nc3ccccc3[nH]2)=C(O)CN1c1ccc(CC(=O)O)cc1	-19.2%	-3.9%	0.0%	0.7%	-4.0%	-10.9%
COc1ccc(OC)c2c(C)c(C)[nH]c12	-0.2%	.	-0.1%	1.5%	6.0%	.
CSc1c(-c2ccccn2)c(N)nn1C(=O)C1CC1	19µM*	.	-0.3%	0.1%	-0.2%	.
O=C(N/N=C/c1ccccc1OCc1ccccc1)c1cccnc1	10.7µM*	-1.8%	-1.6%	-0.1%	-0.7%	14.2%
Cc1ccc(-c2ccc(SCC(=O)N3CCCc4ccccc43)nn2)cc1	8.49µM*	-2.1%	2.6%	7.8%	7.4%	17.4%
CC(=O)c1cccc(NC(=O)c2cc(-c3ccco3)on2)c1	2.39µM*	.	?	3.5%	-3.4%	.
SMILES	FLuc counter	KinaseGlo FLuc	ELG1 genotoxic	Rab9 promoter act	NPC1 promoter act	SMN2 splice up
CCN(CC)Cc1c(O)ccc2c1O/C(=C\C=C\c1ccccc1)C2=O	12µM*	.	-0.8%	-3.9%	-3.9%	.
CCc1ccc(S(=O)(=O)N/N=C\c2ccc3c(c2)OCO3)cc1	-15.8%	.	-0.2%	1.5%	-4.2%	.
O=C(Nc1ccccn1)c1csc2c1CCCC2	6.75µM*	-4.2%	7.3µM*	1.78µM*	?	12.6µM*
O[C@@H](c1cc([C@@]23C[C@H]4CC[C@@H]2C[C@H](C4)C3)nc2c(Cl)cc(Cl)cc12)C1CCCCN1 (stereo not given in full)	.	-8.6%[7.66 µM]	.	.	.	0.7%[9.22 µM]
N#C/C(=C\c1cccc(OCC(=O)O)c1)c1nc2ccccc2[nH]1	16.9µM*	.	1.7%	13.0%	-4.2%	.
CN(C)c1ccc(C(O)Cc2nc3ccccc3n2C)cc1 (stereo not given)	?	.	4.61µM*	?	?	.
CC(=O)Nc1ccc(Oc2ccc(-c3noc(C)n3)cc2)cc1	-9.5%	-4.0%	.	.	.	5.4%
CC(=O)Nc1cccc(-c2nc3ccccc3s2)c1	9.53µM*	-3.4%	?	2.24µM*	?	12.6µM*
COC(=O)CCCNC(=O)c1ccc2oc(CCCc3ccccc3)nc2c1	?	.	10.5%	?	24.6%	.
CCCCS/C(N)=N/N=C/c1ccccc1O	13.5µM*	-3.8%	?	3.16µM*	?	2.8%
O=C(Nc1ccccn1)c1ccc2ccccc2c1O	21.3µM*	.	22.5%	3.16µM*	3.16µM*	.
CCOC(=O)Nc1cccc(Nc2ccccc2)c1	?	-1.5%	?	-2.3%	1.6%	-0.4%
COc1ccc(CNc2ncnc3c2c(-c2ccccc2)cn3-c2ccc(C)c(Cl)c2)cc1	-4.0%	.	.	.	.	.
O=C(Nc1nnc(C(F)(F)F)s1)c1cccnc1	12µM*	-2.9%	12.4%	4.47µM*	?	11.2µM*
COc1ccc(OCc2cc(C(=O)N3CCCN(C(C)=O)CC3)no2)c(Cl)c1	26.9µM*	.	?	29.7%	?	.
CCN(CC)c1ccc(/C=N/NC(=O)CNC(=O)/C=C/c2ccco2)cc1	23.9µM*	.	1.6%	-0.8%	-1.5%	.
Cc1ccccc1C(=O)OCc1cc(=O)n2nc(C(C)C)sc2n1	16.9µM*	.	.	.	.	.
CC(C)(C)NC(=O)c1cc(-c2ccc3c(c2)OCO3)nc2ccccc12	16.9µM*	.	0.7%	-5.3%	19.9%	.
N#CCCN(Cc1cccnc1)C(=S)NC(=O)c1ccccc1	.	.	2.5%	.	.	.
CCOC(=O)c1c(NC(=O)c2ccco2)sc2c1CCCC2	3.0%	-0.4%	12.3%	1.3%	8.7%	-11.7%
